# Screens from PubChem.
# In the library only some 17% were active in any assay of this set; here they are far more common.
# TDP1 cell CPT: growth inhibition of DT40 Tdp1-/-;hTDP1 cells with camptothecin (screen for TDP1 inhibitors). Potency, µM (series often up to 46.2 µM), for the others: top-dose activity change, negative = growth inhibition, actives largely listed as inhibitors. 420,000 compounds, 12% hits. AID 686979. chicken DT40 Tdp1-/-;hTDP1 cells + 20 nM CPT, ATP luminescence, 48 h; also: % is scaled to controls: 0 for no effect and ±100 for the full control effect; nearly all actives have a fitted effect of over 55% in size
#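 Cell growth measured by CellTiter-Glo luminescence after a minimum 48 h, 37 C compound exposure with 20 nM CPT in Tdp1-knockout DT40 cells stably expressing hTDP1, seeded 400/well; qHTS titration format.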
# DT40 TDP1 no CPT: qHTS for Inhibitors of human tyrosyl-DNA phosphodiesterase 1 (TDP1): qHTS in cells in absence of CPT. Potency, µM (series often up to 46.2 µM), inactives show at the highest dose activity change, negative = growth inhibition, hits mostly inhibitors. AID 686978, 2013. DT40 Tdp1-/- hTDP1 cells, no CPT, ATP luminescence, 48 h. 420,000 compounds, 15% hits; also: % is scaled to controls: 0 for no effect and ±100 for the full control effect; nearly all actives have a fitted effect of over 55% in size
#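 Readout: luminescence from CellTiter-Glo after 30 min in the dark at RT. Cells: DT40 Tdp1-/- with stable hTDP1, 400/well. Exposure: compounds alone, ≥48 hr, 37 °C.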
# TDP1 block: inhibitors of human tyrosyl-DNA phosphodiesterase TDP1 | 350,000 compounds, 0.28% hits | Q9NUW8 | recombinant TDP1, AlphaScreen DNA substrate cleavage | AID 485290 | Potency, µM (top dose mostly 130 µM), inactives show top-dose activity change, negative = inhibition, usual class: inhibitors; also: % is scaled to controls: 0 for no effect and ±100 for the full control effect; nearly all actives have a fitted effect of over 40% in size
#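 Steps: enzyme plus compound, 15 min RT; add biotin/phosphotyrosine-FITC oligonucleotide (15 nM final), react 5 min; add donor/acceptor beads (10 ug/ml final), 10 min; read AlphaScreen. Tdp1 at 1 nM final.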
# ClpP mod: qHTS Assay for Activators of ClpP; ATP-dependent Clp protease proteolytic subunit (Bacillus subtilis (strain 168)), P80244; purified B. subtilis ClpP, FRET peptide cleavage, 20 min; Potency, µM (top dose mostly 57.5 µM), without a hit: at the highest dose activity change, negative = active; 340,000 compounds, 1.9% hits; AID 651965, 2013; active = well fitted falling curve with a large enough effect; inconclusive = small, poorly fitted or top-dose-only effect; inactive = no such curve, though single readings can be large or run the other way; also: the source files actives as falling curves though it sought activators and does not explain the sign; nearly all actives have a fitted effect of over 65% in size
# Target sequence (P80244 whole entry, looked up): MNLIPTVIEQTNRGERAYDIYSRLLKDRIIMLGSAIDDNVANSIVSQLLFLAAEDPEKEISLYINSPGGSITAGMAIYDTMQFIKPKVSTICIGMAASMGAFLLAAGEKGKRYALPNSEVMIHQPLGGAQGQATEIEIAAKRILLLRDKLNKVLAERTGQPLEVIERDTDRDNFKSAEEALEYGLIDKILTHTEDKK
#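 FRET quenching reversal measured ClpP activation: 10 microg/mL B. subtilis ClpP at pH 8 with the FRET-FV decapeptide, read at 430 nm after 320 nm excitation. The 20-min minus 0-min signal was scaled between DMSO/no-enzyme wells and ADEP (5.8 microM final).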
# * marks the source's active call; other numbers are inactive results; ? = inconclusive; / = not tested or not shown; [ ] = dose if it differs, or a comment. Unless noted, calls follow the shape of the dose curve; as a rule, active = well fitted curve in the direction sought with a large enough effect; inconclusive = small, poorly fitted or top-dose-only effect, or another doubt; inactive = no such curve, though single readings can be large; an effect the other way counts as inactive or inconclusive. Potency is read from the fitted curve at half-maximal effect.
SMILES,TDP1 cell CPT,DT40 TDP1 no CPT,TDP1 block,ClpP mod
Cn1c(=O)c2[nH]c(-c3ccccc3Cl)c(O)c2n(C)c1=O,1.8%,-14.8%,-1.9%,-2.6%
Cc1c2cnn(-c3ccccc3)c(=O)c2c(C)n1C(C)C(=O)Nc1ccccc1C(F)(F)F (centres undefined),?,-12.2%,7.6%,-2.9%
CCCCCC(=O)N1CC2(CC)CN(C(=O)CCCCC)CC(CC)(C1)C2=O,16.4µM*,?,1.4%,/
Cc1cc(C)c(NC(=O)CN2C(=O)CCSc3ccc(S(=O)(=O)N4CCCC4)cc32)c(C)c1,-8.1%,-21.4%,1.8%,-7.9%
CN(C)CCNC(=O)c1ccc(Cl)s1,-6.2%,-0.9%,2.6%,-0.6%
CCCN1CCc2c(sc3nc(SC)n(-c4ccccc4)c(=O)c23)C1,6.51µM*,5.8µM*,/,/
Cn1cnc([N+](=O)[O-])c1NCc1ccccc1,3.2%,-2.8%,/,-0.6%
CCCC(=O)c1ccc(N2CCN(C(=O)c3ccc(Br)cc3)CC2)c(F)c1,23.1µM*,7.31µM*,4.0%,0.1%
COc1ccc(CNC(=O)COC(=O)CN2C(=O)NC3(CCCC3)C2=O)cc1,23.6%,15.4%,0.5%,0.4%
Cc1cc(=O)oc2cc(Oc3ncccc3[N+](=O)[O-])ccc12,23.2%,-9.0%,-1.1%,-1.0%
COc1cc(=O)n2c(c1C(=O)NCc1ccco1)CCN(Cc1cccc(C(F)(F)F)c1)CC2,16.7%[9.04 µM],-1.0%,/,/
O=C(Cn1nc(Cc2ccncc2)c2ccccc2c1=O)Nc1cccc(C(F)(F)F)c1,?,23.1µM*,9.0%,-0.8%
Cc1ccccc1NC(=O)Nc1ccccc1Br,10.3µM*,?,5.9%,-1.4%
COc1ccccc1NC(=O)Cn1c(O)c(N=NC(=O)c2ccccc2O)c2ccccc21,0.92µM*,1.84µM*,-13.5%,1.9%
CCC1CN(C(=O)Nc2cccc3c2CCCC3)c2cc(C)ccc2O1 (centres undefined),?,?,5.2%,-3.4%
CCOC(=O)N1CCC(Nc2ncnc3c2cnn3-c2ccc(C)cc2C)CC1,10.3µM*,8.2µM*,1.1%,-20.2%
CC(C)C(N)c1csc(Nc2ccc(S(C)(=O)=O)cc2)n1 (centres undefined),6.8%,0.0%,/,-13.6%
COc1cc(CN(C(=O)COc2ccc(Cl)c(C)c2)c2ccccn2)cc(OC)c1OC,11.6µM*,10.3µM*,0.5%,-4.3%
COc1ccccc1CCNC(=O)c1c(N)[nH]c(C(=O)c2ccccc2)c1-c1ccc(Br)cc1,?,?,/,2.4%
COc1ccc(NC(=O)CN(Cc2ccccc2)S(=O)(=O)c2ccc(C)cc2)cc1Cl,18.4µM*,?,-0.4%[12.3 µM],-5.0%
CCCOc1ccc(C2C(=O)N(C3CCC(C)CC3)CC(=O)N2Cc2cccc(OC)c2)cc1OC (centres undefined),?,?,10.4%,1.5%
CC(C)CC1C(=O)N(Cc2cn(CCC3OCCCO3)nn2)CCS(=O)(=O)N1Cc1ccc(-c2ccc(Cl)c(Cl)c2)cc1 (centres undefined),14.6µM*,16.4µM*,/,0.0%
CCOc1ccccc1NC(=O)c1cccc2c1C(=O)N(C1CCCCC1)C2,?,13µM*,1.2%,-2.9%
Cc1ccc(S(=O)(=O)/N=C(\N)Nc2nc(C)c3ccc(C)cc3n2)cc1,20.6µM*,?,5.2%,?
CCN(CC)CCNC(=O)c1sc2ncccc2c1-n1cccc1,-6.1%,14.1%,0.6%,-4.0%
SMILES,TDP1 cell CPT,DT40 TDP1 no CPT,TDP1 block,ClpP mod
COc1ccc(S(=O)(=O)N2CCOC2CNC(=O)C(=O)NCCc2ccccc2OC)cc1C (centres undefined),?,?,/,-2.3%
C[C@@H]1C[C@H]2[C@@H]3CCC4=CC(=O)C=C[C@]4(C)[C@@]3(F)C(O)C[C@]2(C)[C@@]1(O)C(=O)CO (some centres undefined),5.2%,-25.7%,0.2%,-1.5%
CC1Cc2ccccc2N1S(=O)(=O)c1cccc(C(=O)NCc2ccco2)c1 (centres undefined),-13.5%,-25.8%,-0.2%,1.0%
CC1(C(=O)NCc2cccs2)Cc2c(-c3ccccc3)ccnc2O1 (centres undefined),5.8µM*,6.51µM*,/,-0.7%
O=C(N/N=C/c1ccc(F)cc1)c1cc(-c2ccco2)nc2ccccc12,11.6µM*,13µM*,/,?
CC1CN(C(=S)SCC(=O)c2ccc(Cl)cc2)CC(C)O1 (centres undefined),4.11µM*,2.59µM*,2.7%,1.4%
CC1(C(=O)Nc2ccc(Cl)c(Cl)c2)CCN1C(=O)Cc1ccc(-c2ccccc2)cc1 (centres undefined),14.6µM*,18.4µM*,/,-0.2%
COc1ccc(CNC(=O)CCc2c(C)nc3c(c(C)nn3-c3ccccc3)c2C)cc1,?,?,2.5%,5.0%
CCOC(=O)c1[nH]c(C)c(CCC(=O)Nc2ccc(N(CC)CC)cc2C)c1C,23.1µM*,20.6µM*,-8.1%,3.1%
CC(NC(=S)NC1CCCCC1)c1ccc(C(C)(C)C)cc1 (centres undefined),9.2µM*,?,1.9%,7.4%
c1ccc2c(c1)Cn1c-2nc2ccccc21,?,?,3.4%,25.1µM*
C[C@H]1CN([C@@H](C)CO)C(=O)CCCn2nncc2CO[C@H]1CN(C)C(=O)Cc1ccccc1,4.4%,0.0%,/,-2.3%
CC(NCC(=O)Nc1ccccc1C(=O)NC1CC1)c1cccs1 (centres undefined),-2.8%,-18.0%,0.7%,/
O=CNc1c(Cl)cc2c(c1Cl)Cc1cc([N+](=O)[O-])ccc1-2,11.6µM*,11.6µM*,/,0.2%
COc1ccc(C(N)c2csc(Nc3ccc(S(C)(=O)=O)cc3)n2)cc1 (centres undefined),23.1µM*,?,/,-10.2%
Cc1ccc(C(=O)CCS(=O)(=O)c2ccc(Br)cc2)cc1,5.17µM*,5.17µM*,3.5%,0.9%
CSCc1cc(N2CCOCC2)nc(SCc2ccc(Cl)c(Cl)c2)n1,20.6µM*,-16.4%,9.2%,-1.7%
CCN(/C(N)=N/c1nc(C)cc(C)n1)c1ccccc1,-30.5%,16.4µM*,/,/
Cc1ccc(/C=C/c2onc(C)c2S(=O)(=O)N2CCC(C(=O)NC(C)(C)C)CC2)cc1,?,?,/,-11.5%
CCOC(=O)c1c(NC(=S)NC(=O)c2ccc(Cn3cc(Cl)cn3)o2)sc2c1CCC(C)C2 (centres undefined),13µM*,8.2µM*,9.5%,-0.6%
COc1ccc(CCNC(=O)CSc2nc(C)cc(C)n2)cc1OC,7.5%,10.9%,-7.6%,0.2%
COc1cc(/C=N\NC(=O)CC#N)ccc1OC/C=C/c1ccccc1,25.9µM*,?,5.6%[56.1 µM],-17.4%
